Bioassay records (PubChem BioAssay)
Pf Dd2 inh: qHTS Primary assay for Inhibitors of Plasmodium falciparum Dd2 growth in vitro | P. falciparum Dd2 growth, SYBR Green, 72 h | Potency, µM (top dose mostly 28.9 µM), without a hit: at the top dose activity, negative = inhibition, actives largely listed as inhibitors | 120,000 tested, 4.3% active | AID 1347417, 2020; active = well fitted inhibition curve with a large enough effect;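 also: plate controls were DMSO vehicle for no effect and reference drug for full effect; nearly all actives have a fitted effect of over 65% in size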
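Infected erythrocytes (Dd2, 0.3% parasitemia, 2.5% hematocrit final) are added to compound in RPMI-1640/Albumax II medium, grown 72 h at 37C in low oxygen, then lysed with saponin/Triton-X containing SYBR Green and read by fluorescence.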
* = called active by the depositor; i = inactive; ! = a repeat was not active; [ ] = dose if it differs, or a comment. The full list was thinned out, with hits kept by preference. Potency is read from the fitted curve at half-maximal effect.

SMILES | Pf Dd2 inh
COc1ccc(-c2ncc3c(n2)OCCN(C)C3=O)cc1OC | i
CCc1ccc(NC(=O)COc2cccc(-c3nnc4n3CCCC4)c2)cc1 | 5.01µM*
Cc1noc(-c2cn(C3CCN(C(=O)c4ccc(C)s4)CC3)nn2)n1 | i
O=C1N2CCCC2CN1C1CCN(Cc2ccccn2)CC1 (stereo unspecified) | -16.4%[44.1 µM]
O=C(CCCc1ccccc1)Nc1ccc(OC2CCNCC2)nc1 | i
CCN1CCN(C(=O)CN2CC3CC(C2)[C@H]2CCCC(=O)N2C3)CC1 (stereo partly specified) | 0.9%
CCC1Oc2ccc(NC(=O)c3ccccc3F)cc2CN(CCc2ccc(OC)c(OC)c2)C1=O (stereo unspecified) | 1.78µM*
CCn1cc2nc(SCc3cccc(C)c3)n(CCc3ccccc3)c(=O)c2n1 | i
O=C(NC[C@H]1OC[C@@H](NC2CCOCC2)[C@@H]1O)C1CC1 | 15.5%[44.1 µM]
Cc1ccc(NC(=O)CN2C(=O)COc3ccc(S(=O)(=O)N4CCCCC4)cc32)cc1Cl | 5.7%
O=C1NC(=NC2CCCC2)C2(CCCN([S+](=O)([O-])c3cccc(C(F)(F)F)c3)C2)N1c1cc(F)cc(F)c1 (stereo unspecified) | 10µM*!
CCC(C)NC(=O)c1ccc(-c2cccc(C#N)c2)o1 (stereo unspecified) | -7.8%
CCCN1CCCC12Cc1ccccc1CN(C(=O)CNC(C)=O)C2 (stereo unspecified) | 9.3%
Cc1ccc(Cn2c(SCc3ccc(C(=O)N4CCCCCC4)cc3)nc3ccncc32)cc1 | 11.2µM*
COc1ccc(-c2cc(C(F)(F)F)nc(SCCC(=O)Nc3c(C)cccc3C)n2)cc1 | -22.6%
CC1=C[C@@H](CNC(=O)C2CCCCC2)[C@H](C(C)C)C[C@H]1Cc1nc2ccc(C)cc2[nH]1 | 11.2µM*
Cn1ncc2c(C(=O)NCc3ccc(F)cc3)cc(-c3ccc([S+](C)(=O)[O-])cc3)nc21 | -15.8%
Cc1ccc(NC(=O)/C(C#N)=C\c2ccc(Cl)cc2Cl)cc1C | 8.3%
O=[S+]([O-])(c1cccc(C(F)(F)F)c1)N1CCN(c2nc3ncccc3o2)CC1 | -14.1%
COc1ccc(C2CC(=O)Nc3c2c(C)nn3-c2nc(C)cc(C)n2)c(OC)c1OC (stereo unspecified) | -52.6%[0.594 µM]
Cn1cnc(S(=O)(=O)N2CC(N(C3CCOCC3)S(C)(=O)=O)C2)c1 | -0.6%
COc1ccc(-c2nc3sc(CCNC(=O)c4ccc(Br)o4)c(C)n3n2)cc1 | 8.91µM*
Cn1cnc(S(=O)(=O)NCCc2noc(-c3ccncc3)n2)c1 | 51.6%
CCOCCCNC(=O)CCC1CCN(C(=O)c2ccccc2)CC1 | -12.6%
O=C(c1ccc2c(c1)N(Cc1ccccc1Cl)C(=O)c1ccccc1S2)N1CCCC1 | i
SMILES | Pf Dd2 inh
CC(=O)NC[C@H]1OC[C@@H](NC2CCCC2)[C@@H]1O | -11.7%[44.1 µM]
COCCN1C(=O)c2cccn2CC1CNC(=O)c1[nH]nc2c1COc1ccccc1-2 (stereo unspecified) | -4.9%
CCNC(=O)N1CCCC(c2nc(-c3cccnc3)no2)CCNC(=O)CC1 (stereo unspecified) | i
O=C(NCC1CCOCC1)C1c2ccccc2C(=O)N(Cc2ccccc2)C12CCCC2 (stereo unspecified) | -23.4%
COc1ccc(N2CCN(CC(O)COc3c(OC)cccc3OC)CC2)cc1 (stereo unspecified) | 11.8%
O=C(c1ccccc1F)N1CCn2c(nn(-c3ccncc3)c2=O)C1 | 11.7%[44.1 µM]
CCn1c(CN2CCOCC2)nc2cc(NC(=O)c3cc(OC)c(OC)c(OC)c3)ccc21 | -16.3%
O=C(c1cccc(-n2cccn2)c1)N1CCOCC(O)(CN2CCCC2)C1 (stereo unspecified) | -23.0%
COCc1ccc2c(c1)c(OC(C)(C)C(=O)Nc1ccn(C)n1)nn2Cc1cccc(OC)c1 | -6.4%
FC(F)(F)c1ccc(O[C@H]2COCCN(Cc3cccnc3)C2)nc1 | -5.2%[44.1 µM]
O=C(c1ccc(F)c(F)c1)N1CCC[C@H]1c1nc(-c2ccccc2Cl)no1 | -26.2%
O=C1NC(=NC2CCCCC2)C2(CCN([S+](=O)([O-])c3cccc(C(F)(F)F)c3)CC2)N1c1cccnc1 | -18.2%
CN(CCc1noc(C2CC2)n1)c1ncncc1C(=O)O | 0.7%
CCOc1ccccc1C(=O)Nc1ccc2nc(N(CC)CC)cc(C)c2c1 | -7.1%
CCC(=O)N1CCc2cc(Br)cc(S(=O)(=O)CCC(=O)Nc3ccccc3C)c21 | 1.7%
CCOC(=O)C1(Cc2ccccc2Cl)CCN(C(=O)c2ccsc2)CC1 | -6.2%
Fc1ccc(NCc2ccccc2-c2nnc(-c3ccccc3Cl)o2)cc1 | 12.6µM*
O=C(CN1CCOCC1)N1CC(F)(F)C[C@H]1c1nc(C2CC2)no1 | 21.8%
O=C(C1CC1)N1CCC2(CC1)CN(c1ccccc1)C2=O | 3.6%
Cc1cc(C)c2c(N)c(C(=O)Nc3ccccc3C(F)(F)F)sc2n1 | 18.6%
CC(C)c1nc2c(c(-c3ccc(O)cc3)n1)CCN(C(=O)c1ccccc1Cl)CC2 | i
CNC(=O)N1CCC(C2CCN(C(=O)c3ccc4ncccc4c3)C2)CC1 (stereo unspecified) | -18.7%
CC1=C(c2ccc(Cl)cc2)S(=O)(=O)N=C1N1CCC(C(=O)NCCc2ccco2)CC1 | 21.7%
FC(F)(F)CN1C2CCC1CN(c1nccc(C(F)(F)F)n1)C2 | 16.4%
OCC1(CC2CC2)CCCN(Cc2cccc(OCc3ccccn3)c2)C1 (stereo unspecified) | 5.62µM*
SMILES | Pf Dd2 inh
COCc1cccc(C(=O)N2CC[C@@]3(O)CCN(S(C)(=O)=O)C[C@H]3C2)n1 | -4.4%
OC1(CN2CCC(c3cc(Cc4ccccc4)[nH]n3)CC2)CNCCOC1 (stereo unspecified) | 3.6%
O=C(C1CCCC1)N1CCC(Cc2ccccc2)(C(=O)O)CC1 | 4.2%
O=C(CSc1nc2c([nH]c3ccccc32)c(=O)n1-c1ccc(Cl)cc1)N1CCc2ccccc21 | 61.2%
O=C(NCC(F)F)C1CN(c2ccc(F)cc2)C(=O)N1 (stereo unspecified) | 1.6%[44.1 µM]
CCCc1cc(=O)oc2c3c(ccc12)OCN(Cc1ccccc1OC)C3 | 3.16µM*
CC(C)(C)c1ccc(C(=O)Nc2nc3c(s2)C[C@@H]2[C@](C)(CO)[C@H](O)CC[C@@]2(C)[C@@H]3CC(=O)N2CCC(C(N)=O)CC2)cc1 | 11.2µM*
O=C(c1cccc(-c2ncc[nH]2)c1)N1CCCC(O)(CN2CCCC2)C1 (stereo unspecified) | 9.8%
CC(C)CC1=NC2(CCN(C(=O)c3cccc(N(C)C)c3)CC2)C(=O)N1 | -2.4%
CC(C)CCN1CCn2c(nnc2-c2ccccc2)C1 | -6.1%[44.1 µM]
CSc1ccc(Cn2nnc(C(=O)Nc3ccc(C)cc3Cl)c2N)cc1 | 1.9%
O=C(N[C@H]1C[C@@H]2C(=O)N[C@H]3CCN(C(=O)C4CCCC4)[C@@H]3C(=O)N2C1)c1cccs1 | -10.0%[44.1 µM]
CC(C)c1nc2c(c(-c3ccc(O)cc3)n1)CCN(C(=O)c1cccc(Cl)c1)CC2 | 7.94µM*
